The text below walks through data of the supplement of paper PMC11006884.

Of roughly 6,500 targets only a part is listed; those with a hit were picked by preference. About 2% of all pairs of compound and target were hits. Values without a mark were called inactive.

UniProt O95347, sequence (O95347 whole entry, looked up): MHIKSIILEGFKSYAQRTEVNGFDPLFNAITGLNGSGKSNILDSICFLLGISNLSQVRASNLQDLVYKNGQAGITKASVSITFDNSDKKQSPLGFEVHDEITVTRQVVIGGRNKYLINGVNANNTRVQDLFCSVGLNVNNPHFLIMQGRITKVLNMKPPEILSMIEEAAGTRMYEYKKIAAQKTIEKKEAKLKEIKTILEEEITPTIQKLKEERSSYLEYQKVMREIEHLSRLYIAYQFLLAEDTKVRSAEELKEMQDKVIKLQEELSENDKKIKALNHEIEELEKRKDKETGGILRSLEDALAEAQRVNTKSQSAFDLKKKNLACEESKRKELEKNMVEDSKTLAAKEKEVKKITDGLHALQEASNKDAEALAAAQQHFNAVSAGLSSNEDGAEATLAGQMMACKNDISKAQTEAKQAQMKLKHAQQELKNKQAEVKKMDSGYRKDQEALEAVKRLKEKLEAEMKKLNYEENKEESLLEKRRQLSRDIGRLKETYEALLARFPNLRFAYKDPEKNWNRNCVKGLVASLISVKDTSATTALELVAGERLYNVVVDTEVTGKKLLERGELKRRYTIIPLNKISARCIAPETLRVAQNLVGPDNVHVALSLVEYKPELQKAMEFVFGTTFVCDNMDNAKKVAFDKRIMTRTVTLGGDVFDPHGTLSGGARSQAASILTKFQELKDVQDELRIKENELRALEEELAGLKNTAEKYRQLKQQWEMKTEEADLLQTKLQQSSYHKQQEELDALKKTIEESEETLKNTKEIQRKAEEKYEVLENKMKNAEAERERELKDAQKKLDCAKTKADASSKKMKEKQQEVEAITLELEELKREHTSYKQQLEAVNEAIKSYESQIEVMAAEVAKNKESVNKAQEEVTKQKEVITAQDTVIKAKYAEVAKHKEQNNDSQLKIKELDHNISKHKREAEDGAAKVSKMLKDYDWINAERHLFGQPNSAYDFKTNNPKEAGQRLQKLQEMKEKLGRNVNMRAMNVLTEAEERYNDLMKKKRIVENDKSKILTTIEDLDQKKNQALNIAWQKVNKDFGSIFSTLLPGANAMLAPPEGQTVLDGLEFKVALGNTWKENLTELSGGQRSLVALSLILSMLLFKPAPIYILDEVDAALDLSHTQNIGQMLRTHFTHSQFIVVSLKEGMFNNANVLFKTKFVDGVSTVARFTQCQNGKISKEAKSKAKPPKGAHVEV
UniProt P07737, sequence (P07737 whole entry, looked up): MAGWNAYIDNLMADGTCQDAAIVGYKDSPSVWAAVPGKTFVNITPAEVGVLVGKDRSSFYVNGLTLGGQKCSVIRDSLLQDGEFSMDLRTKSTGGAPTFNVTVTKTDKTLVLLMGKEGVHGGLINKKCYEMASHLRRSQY
UniProt P38117, sequence (P38117 whole entry, looked up): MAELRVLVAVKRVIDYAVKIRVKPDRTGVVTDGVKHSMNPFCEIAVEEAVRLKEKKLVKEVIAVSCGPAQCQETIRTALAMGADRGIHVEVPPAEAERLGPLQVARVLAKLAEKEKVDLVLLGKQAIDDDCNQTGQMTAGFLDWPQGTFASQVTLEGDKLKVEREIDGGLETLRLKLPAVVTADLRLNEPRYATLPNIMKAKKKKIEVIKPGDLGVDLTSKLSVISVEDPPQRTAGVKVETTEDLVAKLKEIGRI
UniProt P49792, sequence (P49792 whole entry, looked up): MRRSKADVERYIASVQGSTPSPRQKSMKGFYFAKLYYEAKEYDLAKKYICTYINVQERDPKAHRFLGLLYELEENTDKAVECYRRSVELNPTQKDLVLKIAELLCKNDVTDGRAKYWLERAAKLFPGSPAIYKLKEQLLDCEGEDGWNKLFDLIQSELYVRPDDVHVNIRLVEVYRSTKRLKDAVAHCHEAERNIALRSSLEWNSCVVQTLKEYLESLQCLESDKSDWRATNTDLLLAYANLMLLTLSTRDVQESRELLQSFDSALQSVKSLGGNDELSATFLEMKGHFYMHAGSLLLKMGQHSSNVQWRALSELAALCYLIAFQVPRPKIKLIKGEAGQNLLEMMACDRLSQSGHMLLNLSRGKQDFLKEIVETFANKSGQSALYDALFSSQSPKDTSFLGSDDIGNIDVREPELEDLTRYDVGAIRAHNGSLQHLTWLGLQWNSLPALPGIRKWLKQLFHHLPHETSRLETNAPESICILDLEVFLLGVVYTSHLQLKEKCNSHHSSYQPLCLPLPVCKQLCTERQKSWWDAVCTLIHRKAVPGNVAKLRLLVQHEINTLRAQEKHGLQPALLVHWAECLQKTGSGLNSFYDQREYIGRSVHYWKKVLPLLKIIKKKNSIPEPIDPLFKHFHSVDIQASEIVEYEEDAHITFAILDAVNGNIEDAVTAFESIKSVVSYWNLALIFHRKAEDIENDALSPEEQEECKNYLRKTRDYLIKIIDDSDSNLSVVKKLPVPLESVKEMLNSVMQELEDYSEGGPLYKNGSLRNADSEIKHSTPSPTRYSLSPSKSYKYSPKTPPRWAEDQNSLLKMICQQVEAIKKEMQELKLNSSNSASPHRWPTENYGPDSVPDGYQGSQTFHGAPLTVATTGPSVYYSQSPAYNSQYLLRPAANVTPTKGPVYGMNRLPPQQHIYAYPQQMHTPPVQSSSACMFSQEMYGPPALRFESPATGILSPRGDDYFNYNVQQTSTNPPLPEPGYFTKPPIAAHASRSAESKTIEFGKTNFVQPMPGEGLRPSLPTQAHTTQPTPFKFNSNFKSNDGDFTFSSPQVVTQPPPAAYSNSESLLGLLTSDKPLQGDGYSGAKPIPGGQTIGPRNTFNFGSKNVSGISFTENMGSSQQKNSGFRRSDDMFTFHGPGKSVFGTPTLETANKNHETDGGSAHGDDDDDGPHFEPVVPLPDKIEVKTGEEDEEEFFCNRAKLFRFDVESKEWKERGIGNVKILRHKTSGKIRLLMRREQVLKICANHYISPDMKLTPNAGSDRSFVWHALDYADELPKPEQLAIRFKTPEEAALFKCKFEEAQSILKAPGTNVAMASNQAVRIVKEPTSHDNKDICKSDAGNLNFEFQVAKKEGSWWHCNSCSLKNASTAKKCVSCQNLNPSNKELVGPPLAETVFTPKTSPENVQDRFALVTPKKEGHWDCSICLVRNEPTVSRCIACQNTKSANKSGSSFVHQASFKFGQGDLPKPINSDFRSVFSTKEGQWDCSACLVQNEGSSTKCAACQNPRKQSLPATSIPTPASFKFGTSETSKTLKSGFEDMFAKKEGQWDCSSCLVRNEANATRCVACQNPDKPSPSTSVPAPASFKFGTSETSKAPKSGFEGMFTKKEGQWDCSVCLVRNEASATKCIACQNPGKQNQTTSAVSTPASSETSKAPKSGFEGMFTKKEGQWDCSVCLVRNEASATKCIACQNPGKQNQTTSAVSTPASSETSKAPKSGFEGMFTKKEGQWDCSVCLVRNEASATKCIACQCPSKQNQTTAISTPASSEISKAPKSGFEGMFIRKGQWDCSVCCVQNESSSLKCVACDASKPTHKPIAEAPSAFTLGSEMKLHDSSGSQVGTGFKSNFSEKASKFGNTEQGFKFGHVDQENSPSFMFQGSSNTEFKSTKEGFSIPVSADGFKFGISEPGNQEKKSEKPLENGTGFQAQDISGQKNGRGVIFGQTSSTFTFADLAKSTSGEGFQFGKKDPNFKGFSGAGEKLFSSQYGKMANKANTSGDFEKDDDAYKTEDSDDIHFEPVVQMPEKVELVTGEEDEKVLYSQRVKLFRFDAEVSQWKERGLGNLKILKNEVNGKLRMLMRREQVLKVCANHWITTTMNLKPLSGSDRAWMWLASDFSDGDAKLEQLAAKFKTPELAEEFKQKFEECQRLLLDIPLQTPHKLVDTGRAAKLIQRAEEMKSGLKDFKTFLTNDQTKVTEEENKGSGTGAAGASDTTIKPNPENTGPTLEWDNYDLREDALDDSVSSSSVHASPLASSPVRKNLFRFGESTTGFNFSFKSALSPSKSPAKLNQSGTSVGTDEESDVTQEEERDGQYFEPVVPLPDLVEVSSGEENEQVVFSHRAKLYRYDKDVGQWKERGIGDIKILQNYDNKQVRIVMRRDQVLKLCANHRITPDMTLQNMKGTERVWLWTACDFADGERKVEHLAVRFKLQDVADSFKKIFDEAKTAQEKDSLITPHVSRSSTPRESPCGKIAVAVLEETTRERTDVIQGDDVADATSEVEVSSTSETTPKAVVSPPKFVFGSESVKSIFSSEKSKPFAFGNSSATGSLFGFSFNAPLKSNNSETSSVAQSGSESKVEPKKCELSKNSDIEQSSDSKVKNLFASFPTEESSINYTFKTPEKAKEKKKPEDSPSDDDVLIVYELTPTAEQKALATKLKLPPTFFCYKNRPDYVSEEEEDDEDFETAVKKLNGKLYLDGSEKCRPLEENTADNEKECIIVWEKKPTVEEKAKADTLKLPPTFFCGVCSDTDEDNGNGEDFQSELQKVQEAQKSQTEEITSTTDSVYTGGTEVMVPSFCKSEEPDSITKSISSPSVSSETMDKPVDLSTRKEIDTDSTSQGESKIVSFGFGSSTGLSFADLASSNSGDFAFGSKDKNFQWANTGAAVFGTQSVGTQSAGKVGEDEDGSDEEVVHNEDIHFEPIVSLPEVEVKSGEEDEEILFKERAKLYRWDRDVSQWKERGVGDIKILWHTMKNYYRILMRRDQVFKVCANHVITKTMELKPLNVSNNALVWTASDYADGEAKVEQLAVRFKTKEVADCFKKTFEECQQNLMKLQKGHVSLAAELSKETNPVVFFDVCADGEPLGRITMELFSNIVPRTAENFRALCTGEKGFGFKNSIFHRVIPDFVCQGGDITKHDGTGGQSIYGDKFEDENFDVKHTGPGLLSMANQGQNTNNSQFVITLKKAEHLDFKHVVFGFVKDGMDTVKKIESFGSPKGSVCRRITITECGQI
UniProt P45880, sequence (P45880 whole entry, looked up): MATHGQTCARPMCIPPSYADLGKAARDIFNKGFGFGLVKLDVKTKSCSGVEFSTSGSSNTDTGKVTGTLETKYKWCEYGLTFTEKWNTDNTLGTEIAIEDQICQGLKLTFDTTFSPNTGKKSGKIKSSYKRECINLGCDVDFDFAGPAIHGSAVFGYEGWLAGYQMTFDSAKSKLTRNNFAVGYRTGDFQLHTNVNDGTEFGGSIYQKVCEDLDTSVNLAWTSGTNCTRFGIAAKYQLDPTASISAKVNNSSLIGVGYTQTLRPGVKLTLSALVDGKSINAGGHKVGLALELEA

Compound in this assay: COC(=O)C#Cc1ccccc1 [methyl 3-phenylpropiolate]
Briefly: log2 ratio of iodoacetamide-alkyne labeling of the cysteine site, DMSO over compound (competition); higher = stronger covalent engagement of the cysteine by the compound, active = 1 or more. As to conditions: 500 µM; treatment time 1 h; system: HEK293T cell lysate. In short, it runs like this:
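Reporter intensities give each cysteine's log2 competition ratio as the mean of control channels over the mean of compound channels. The samples were HEK293T lysate (2 mg/mL) given vehicle or electrophile (500 µM, 1 h, ambient temperature), then iodoacetamide alkyne (1 h), followed by click coupling to sCIP-TMT reagents, pooling, trypsin digestion overnight at 37 °C, streptavidin enrichment, acid elution, Orbitrap Eclipse LC-MS/MS with FAIMS and FragPipe quantification. Duplicate channels and three replicates were run, and cysteines quantified in only one replicate were discarded.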
Regarding FDFT1 C6 (UniProt P37268), the “log2 ratio of iodoacetamide-alkyne labeling” value (“log2 ratio” for short) is 0.233. As for SLC7A1 C628 (UniProt P30825), the “log2 ratio” value is 0.105. With EEF2 C812 (UniProt P13639), the “log2 ratio” value was 0.148.

For the target APC C1387 (UniProt P25054), the “log2 ratio” value is 0.256.

MSN C284 (UniProt P26038): the “log2 ratio” value is -0.16. Regarding RANBP2 C82 (UniProt P49792), the “log2 ratio” value was 0.564. For TMPO C280 (UniProt P42166), the “log2 ratio” value is 1.09 (active). For NDUFA8 C110 (UniProt P51970), the “log2 ratio” value was 1.12 (active). For the target SMC2 C585 (UniProt O95347), the “log2 ratio” value is 0.258. In the case of VDAC2 C227 (UniProt P45880), the “log2 ratio” value was 1.39 (active). In the case of CARS C27 (UniProt P49589), the “log2 ratio” value was 0.454. For the target ACSL3 C652 (UniProt O95573), the “log2 ratio” value is -0.112. For APEX1 C93 (UniProt P27695), the “log2 ratio” value was 0.0645. For UniProt O95071_C739, the “log2 ratio” value is 0.0375.

In the case of IDH3A C331 (UniProt P50213), the “log2 ratio” value was 0.257. Regarding EIF2S3 C105 (UniProt P41091), the “log2 ratio” value is 0.341. Turning to CAST C408 (UniProt P20810), the “log2 ratio” value was 1.01 (active).

ETFB C71 (UniProt P38117): the “log2 ratio” value is 0.579. As for FLNA C1018 (UniProt P21333), the figure is 0.0782. On to ADD1 C68 (UniProt P35611), for which the “log2 ratio” value was 0.368. For PLCG1 C976 (UniProt P19174), the “log2 ratio” value was 1.9 (active). Turning to PFN1 C17 (UniProt P07737), the “log2 ratio” value was -0.417.
